# From PubChem
# Gal4-VP16 FLuc – counter-screen for ROR gamma inhibitors: Gal4-VP16 reporter. Drosophila S2 Gal4-VP16 UAS-luciferase, luminescence, 20 h. Potency, µM (doses to about 53.6 µM), without a hit: at the highest dose activity, negative = inhibition, usual class: inhibitors. 310,000 tested, 3.5% active. AID 2546;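 also: Gal4-VP16 expression switched on by copper sulfate through the metallothionein promoter; potency is read from the fitted curve at half-maximal effect; nearly all actives have a fitted effect of over 50% in size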
# DT40 TDP1 no CPT – qHTS for Inhibitors of human tyrosyl-DNA phosphodiesterase 1 (TDP1): qHTS in cells in absence of CPT. 420,000 tested, 15% active. AID 686978, 2013. DT40 Tdp1-/- hTDP1 cells, no CPT, ATP luminescence, 48 h. Potency, µM (top dose mostly 46.2 µM), for inactives: at the highest dose activity change, negative = growth inhibition, most hits filed as inhibitors; also: potency is read from the fitted curve at half-maximal effect; nearly all actives have a fitted effect of over 55% in size
#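 Growth kinetics read by CellTiter-Glo luminescence after ≥48 hr at 37 °C. Cells: DT40 Tdp1-/- stably carrying human TDP1, 400 per well, compound exposure in the absence of CPT (DMSO vehicle).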
# RORg inh – inhibitors of mouse ROR gamma transcriptional activity | P51450 | Drosophila S2 Gal4-RORgamma UAS-luciferase reporter, 20 h | Potency, µM (series often up to 53.6 µM), for inactives: top-dose activity change, negative = inhibition, usual class: inhibitors | 310,000 tested, 5.4% active | AID 2551; also: potency is read from the fitted curve at half-maximal effect; nearly all actives have a fitted effect of over 60% in size
# Target sequence (P51450 whole entry, looked up, the tested form may be a part): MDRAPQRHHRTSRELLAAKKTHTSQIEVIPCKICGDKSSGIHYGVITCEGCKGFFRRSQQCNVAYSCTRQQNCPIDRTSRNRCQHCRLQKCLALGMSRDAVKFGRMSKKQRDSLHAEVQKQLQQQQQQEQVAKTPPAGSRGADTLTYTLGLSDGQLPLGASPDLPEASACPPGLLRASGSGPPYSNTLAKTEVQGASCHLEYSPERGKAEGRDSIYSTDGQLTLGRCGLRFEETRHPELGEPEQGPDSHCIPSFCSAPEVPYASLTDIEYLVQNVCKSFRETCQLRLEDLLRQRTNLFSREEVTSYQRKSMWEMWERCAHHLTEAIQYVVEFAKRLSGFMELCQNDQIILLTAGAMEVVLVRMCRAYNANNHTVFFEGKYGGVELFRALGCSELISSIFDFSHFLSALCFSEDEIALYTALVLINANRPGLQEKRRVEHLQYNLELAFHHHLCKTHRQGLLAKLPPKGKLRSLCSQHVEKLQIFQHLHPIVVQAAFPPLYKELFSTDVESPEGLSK
#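 Drosophila Schneider cells stably carrying a metallothionein-driven Gal4 DBD–ROR gamma fusion and a UAS-Photinus luciferase reporter were exposed to compound for 1 hr, then induced with copper sulfate (700 uM final) for 20 hr at ambient temperature before luminescence reading.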
# ELG1 DNA repair – blocks ELG1-dependent DNA repair in HEK293T cells; Potency, µM (top dose mostly 46.1 µM), for the others: at the top dose activity change, negative = inhibition, most hits filed as inhibitors; HEK293T ELG1-luciferase reporter, luminescence, 16 h; DNA damage induced by 5-fluorouridine; AID 504467; 330,000 tested, 2.3% active; also: potency is read from the fitted curve at half-maximal effect; nearly all actives have a fitted effect of over 55% in size
#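 HEK293T cells expressing luciferase-tagged ELG1 (2,000/well) received 5-Fluorouridine plus compound or DMSO for 16 hr at 37 °C. Luciferase was read by ONE-Glo luminescence after 30 min at room temperature.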
# DT40 TDP1 CPT – growth inhibition of DT40 Tdp1-/-;hTDP1 cells with camptothecin (screen for TDP1 inhibitors); Potency, µM (doses to about 46.2 µM), without a hit: at the highest dose activity change, negative = growth inhibition, actives largely listed as inhibitors; chicken DT40 Tdp1-/-;hTDP1 cells + 20 nM CPT, ATP luminescence, 48 h; AID 686979; 420,000 tested, 12% active; also: potency is read from the fitted curve at half-maximal effect; nearly all actives have a fitted effect of over 55% in size
#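 Chicken DT40 Tdp1-/- cells complemented with human TDP1, 400 cells/well, exposed to compounds plus 20 nM camptothecin for at least 48 h at 37 C; viability read as ATP content by CellTiter-Glo luminescence.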
# IL1B secr inh – blocks inflammasome-driven IL-1 beta release; THP-1 LPS/ATP IL-1B secretion, AlphaLISA, 16 h; active compounds read low; activity change, % at 57.5 µM; 360,000 tested, 4.7% active; AID 743279; in the data active = activity change below about -50%; inconclusive = mostly about -30% to -49%
#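 Secreted IL-1B measured by AlphaLISA bead assay after 16 h compound exposure of THP-1 cells; compounds (final up to 57.5 uM) added 1 h before LPS (250 ng/mL) and ATP (1.25 mM) stimulation; lower signal means less secretion.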
# * marks the source's active call; other numbers are inactive results; i = inactive; ? = inconclusive; . = no result given; [ ] = remark or other dose. Compounds with a hit are over-represented: about 21% of the library has one in this group of screens. Unless noted, calls follow the shape of the dose curve; as a rule, active = well fitted curve in the direction sought with a large enough effect; inconclusive = small, poorly fitted or top-dose-only effect, or another doubt; inactive = no such curve, though single readings can be large; an effect the other way counts as inactive or inconclusive. % is scaled to controls: 0 for no effect and ±100 for the full control effect.
SMILES,Gal4-VP16 FLuc,DT40 TDP1 no CPT,RORg inh,ELG1 DNA repair,DT40 TDP1 CPT,IL1B secr inh
Oc1ccc(-c2c(C3=CCCCC3)sc3ccccc23)cc1,-14%,?,12%,-10%,?,25
CC(C)Cn1c(N)c(C(=O)CSc2ncn[nH]2)c(=O)n(C)c1=O,.,?,.,.,-28%,33
Cc1cc(Br)cn2c(Cc3cccc(F)c3)c(-c3ccccc3)nc12,.,18µM*,.,.,29µM*,0
CCCCCCSc1cccc(-c2nc3ccc(C)cn3c2NC2CCCCC2)c1,.,?,.,-13%,?,-4
Cc1ccsc1/C=N/NC(=O)c1ccco1,2%,-13%,-40%,?,-17%,-14
Nn1c(SCC(=O)Nc2ccc3c(c2)OCCO3)nnc(CCC(=O)O)c1=O,0%,?,-31%,?,21µM*,-4
COc1ccc(CNC(=O)CCCC(=O)n2nc(C)c3ccccc32)cc1,-6%,16%,-4%,4%,2%,17
CC(C)NC(=O)CCCOc1ccc(Cl)cc1Cl,-7%,-10%,27%,?,-10%,-7
CSc1nsc(N/N=C/c2ccc3c(c2)OCO3)c1C#N,-14%,2%,19%,?,-8%,4
CSCCC(C(=O)NC1CCCC1)n1c(C2CC2)nc2ccccc21 (stereo not given),.,11%,.,.,-2%,-22
O=C(NC(Cc1ccccc1)C(=O)N1CCN(c2ccccc2O)CC1)c1ccccc1 (stereo not given),.,16µM*,.,?,?,-8
CCOC(=O)CC(Nc1nc(N2CCOCC2)nc(N2CCOCC2)n1)c1ccccc1Cl (stereo not given),-6%,?,18%,9.2µM*,?,-5
O=[N+]([O-])c1ccc(N2CCN(Cc3cccc([N+](=O)[O-])c3)CC2)cc1,-30%,4.1µM*,?,-15%,?,-62*
CC1CCC2(CC1)NC(=O)N(CC(=O)N1c3ccccc3CC1C)C2=O (stereo not given),.,-13%,.,0%,?,-3
CCCOc1ccc(F)cc1-c1cc(C(=O)Nc2ccc(OC)c(OC)c2)[nH]n1,.,?,.,.,21µM*,-68*
CCCCCCCCCCCCCCCC(=O)OC(CO)CO,-5%,.,-20%,.,.,.
COc1cccc(CNC(=O)C2CCN(c3nc4ccc(Cl)cc4[nH]3)CC2)c1,.,?,.,.,21µM*,.
CCOc1ccc(NC(=S)N(CCN2CCOCC2)Cc2cc3cc4c(cc3[nH]c2=O)OCCO4)cc1,1%,-11%,35%,?,?,-53*
CCOC(=O)C(Cc1ccc(O)cc1)NC(=O)c1cc2c(cn1)[nH]c1ccccc12 (stereo not given),.,-16%,.,.,-22%,-6
COc1ccc(C(CNC(=O)c2ccc(S(=O)(=O)N(C)C)cc2)N(C)C)cc1 (stereo not given),-5%,-18%,-8%,5%,-3%,-10
Cc1cc(/C=N/NC(=O)c2cccc([N+](=O)[O-])c2)c(C)n1-c1ccc(Cl)cc1Cl,6.3µM*,?,1.8µM*,?,?,-61*
Cc1noc(C)c1COc1cccc(C(=O)OCC(=O)N2CC(=O)Nc3ccccc32)c1,3%,0.65µM*,-43%,-4%,0.58µM*,83
CC(C)(C)C(=O)NC1(C(F)(F)F)C(=O)Nc2c1c(=O)[nH]c(=O)n2-c1ccccc1 (stereo not given),.,4%,.,.,9%,.
COc1ccc(NC(=S)N2CCN(S(=O)(=O)c3ccccc3)CC2)cc1OC,0%,-17%,8%,-13%,-19%,i
Cc1ccc2cc(C#N)c(SCC(=O)N3CCCc4ccccc43)nc2c1C,-2%,8.2µM*,-29%,1%,21µM*,34
SMILES,Gal4-VP16 FLuc,DT40 TDP1 no CPT,RORg inh,ELG1 DNA repair,DT40 TDP1 CPT,IL1B secr inh
Cc1ccc(/C=C/c2nc3ccccc3c(=O)[nH]2)cc1,?,?,2.5µM*,?,?,-11
CC1CN(CCS(=O)(=O)c2cc(Cl)ccc2Cl)CC(C)O1 (stereo not given),8%,?,-38%,-11%,?,-103*
Cc1ccc(S(=O)(=O)N2CCC(=O)N(CCOCc3ccc(C(F)(F)F)cc3)CC2)cc1,?,8.2µM*,-21%,-15%,4.6µM*,?
CCOC(=O)c1sc(NC(=O)c2cc3n(n2)C(C(F)(F)F)CC(c2ccccc2)N3)c(C(=O)OCC)c1C (stereo not given),-3%,-5%,-6%,6%,2%,1
O=C(NC1CCCC1)C(C1CC1)n1c(-c2ccncc2)nc2ccccc21 (stereo not given),.,2%,.,.,-6%,12
O=C1C=C(c2cccc(Br)c2)C[C@@H](c2ccc(Cl)cc2)C1,.,?,.,7%,16µM*,-1
CCOC(=O)C(C)n1cnc2c(cnn2-c2ccc(Cl)cc2)c1=O (stereo not given),-17%,16µM*,-13%,?,?,17
Clc1ccc(OCCn2cnc3ccccc32)cc1,10%,18µM*,4µM*,-2%,23µM*,0
CCCCCCSc1cc(-c2nc3ccc(Cl)cn3c2NC2CCCCC2)ccc1OC,.,16µM*,.,26%,?,-17
CC(C)[C@@H](C(=O)NC1CCN(Cc2ccccc2)CC1)N1C(=O)N2CCc3c([nH]c4ccccc34)[C@@]2(C)C1=O,3%,13µM*,-9%,-32%,18µM*,?
CC(=O)OC[C@@H]1O[C@@H](O/N=C2/C[C@@H](O)[C@@H](O)[C@@H]3[C@@H]4C(=O)N(Cc5ccc6c(c5)OCO6)C(=O)[C@H]4CC[C@H]23)[C@H](OC(C)=O)[C@H](OC(C)=O)[C@@H]1OC(C)=O,-1%[10 µM],.,6%[10 µM],.,.,.
Cc1nn(Cc2ccc(C(=O)NN)cc2)c(C)c1Cl,-8%,12%,?,?,14%,17
CC(C)(C)c1ccc(S(=O)(=O)NC(=O)C2(C)CCN2C(=O)Cc2ccc(-c3ccccc3)cc2)cc1 (stereo not given),.,-20%,.,.,-22%,27
Cn1ccc2c(-c3ccc(CO)cc3)cc3c(c21)C1CCC3C1 (stereo not given),.,?,.,.,18µM*,38
Cc1ccc(C)c(N2CCN(C(=O)CCC(=O)Nc3nnc(CC(C)C)s3)CC2)c1,-4%,-3%,0%,-1%,?,12
